# Screening results from PubChem BioAssay.
# Rows were chosen to be rich in hits. Some 10% of all compounds tested hit in one or more screens of this group.
# GPT2 inhibitor: Primary qHTS assay for inhibitors of Glutamate pyruvate transaminase 2 (GPT2) | Alanine aminotransferase 2 (Homo sapiens), Q8TD30 | Recombinant GPT2, coupled pyruvate oxidase/HRP Amplex Red fluorescence | Potency, µM (series often up to 57.7 µM), hits mostly inhibitors | hit rate 0.25% among 100,000; also: nearly all actives have a fitted effect of over 60% in size
#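 Fluorescence read-out: pyruvate from GPT2 turnover coupled to pyruvate oxidase, HRP and Amplex Red (0.2mM ThPP, 0.2U/mL PO and HRP, 50uM Amplex final). Substrates 250uM a-KG, 2mM L-alanine; enzyme 10ng/uL; 30 min RT.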
# HEK cytotox: Cytotoxic Profiling in HEK 293 Cell Line of Diverse Libraries Using Quantitative High-Throughput Screening; HEK 293 viability, ATP luminescence (CellTiter-Glo), 48-72 h; Potency, µM (highest dose often 115 µM), actives largely listed as inhibitors; hit rate 6.6% among 94,000; AID 1345083, 2018; also: nearly all actives have a fitted effect of over 60% in size
#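 HEK 293 cells seeded at 250 cells/well were exposed to compound for 48 or 72 hr at 37 degree Celsius. Viability taken as ATP content by CellTiter-Glo luminescence.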
# NPR1 antag: Natriuretic polypeptide receptor (hNpr1) antagonism - Primary qHTS; Atrial natriuretic peptide receptor 1 (Homo sapiens), P16066; HEK293 hNpr1 GloSensor cGMP, ANP-stimulated luminescence; Potency, µM (doses to about 46.3 µM), usual class: inhibitors; hit rate 1.6% among 76,000; AID 1347048, 2019; calls by dose curve; also: nearly all actives have a fitted effect of over 60% in size
#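 HEK293 cells stably expressing human Npr1 and cGMP GloSensor pGS-40F, loaded 2 h with 2% GloSensor reagent, given compound 30 min at room temperature. Luminescence read before and 20 min after 0.1 nM hNppA.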
# NIH3T3 tox: Cytotoxic Profiling in NIH 3T3 Cell Line of Diverse Libraries Using Quantitative High-Throughput Screening | Potency, µM (doses to about 96.7 µM), usual class: inhibitors | NIH 3T3 viability, CellTiter-Glo ATP luminescence, 48-72 h | hit rate 4.3% among 94,000; also: nearly all actives have a fitted effect of over 55% in size
#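 NIH 3T3 cells at 400 cells/well received 23 nL of compound by pintool and were incubated 48 or 72 h at 37 °C. Viability was read as ATP-coupled CellTiter-Glo luminescence.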
# FLuc inh-1: Firefly luciferase inhibition profiling of diverse chemical library using quantitative high-throughput screening; hit rate 2.5% among 76,000; purified P. pyralis luciferase, luminescence, biochemical; Potency, µM (titrated, usually from 115 µM), actives largely listed as inhibitors; Luciferin 4-monooxygenase (Photinus pyralis), P08659; also: nearly all actives have a fitted effect of over 65% in size
# Target sequence (P08659 whole entry, looked up): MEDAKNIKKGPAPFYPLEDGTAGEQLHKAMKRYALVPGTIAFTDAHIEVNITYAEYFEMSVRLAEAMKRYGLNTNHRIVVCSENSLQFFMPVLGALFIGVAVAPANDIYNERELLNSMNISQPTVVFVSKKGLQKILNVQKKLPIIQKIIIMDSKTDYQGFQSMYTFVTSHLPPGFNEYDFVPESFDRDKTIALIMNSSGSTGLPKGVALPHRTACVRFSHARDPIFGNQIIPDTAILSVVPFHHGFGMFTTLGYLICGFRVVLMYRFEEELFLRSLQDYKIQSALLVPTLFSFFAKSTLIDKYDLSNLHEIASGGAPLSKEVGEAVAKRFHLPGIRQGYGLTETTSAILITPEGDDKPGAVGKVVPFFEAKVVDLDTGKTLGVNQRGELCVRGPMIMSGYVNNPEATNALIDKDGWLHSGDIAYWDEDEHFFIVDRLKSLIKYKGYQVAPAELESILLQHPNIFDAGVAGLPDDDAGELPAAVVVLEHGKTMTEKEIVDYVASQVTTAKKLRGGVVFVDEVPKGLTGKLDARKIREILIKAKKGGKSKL
#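 Purified P. pyralis luciferase (10nM final) in 50mM Tris acetate pH 7.5, 10mM Mg acetate, 0.01% Tween-20, 0.05% BSA with 10uM D-luciferin and 10uM ATP. Compounds titrated qHTS. Luminescence imaged on CCD.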
# FLuc SDR -ATP: Firefly luciferase (FLuc-C-HiBiT) SDR gain of signal screen - without ATP; hit rate 7.8% among 1,300; shares compounds with FLuc inh-1; Purified FLuc-C-HiBiT, Nano-Glo HiBiT luminescence, no ATP; AID 1963318, 2024; Potency, µM (titrated, usually from 32.7 µM), actives largely listed as activators; also: nearly all actives have a fitted effect of over 55% in size
# FLuc SDR ATP: Firefly luciferase (FLuc-C-HiBiT) SDR gain of signal screen - plus ATP; hit rate 8.7% among 1,300; shares compounds with FLuc inh-1; purified FLuc-C-HiBiT + ATP, HiBiT complementation luminescence; Potency, µM (doses to about 32.7 µM), most hits filed as activators;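 also: signal reports ligand binding via conformational change of the enzyme rather than luciferase catalysis; nearly all actives have a fitted effect of over 55% in size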
# FLuc inh-2: Firefly luciferase (FLuc-C-HiBiT) enzymatic inhibition screen - Functional assay | Potency, µM (titrated, usually from 32.7 µM), most hits filed as inhibitors | purified FLuc-C-HiBiT enzyme, luciferin luminescence | hit rate 42% among 1,300 | shares compounds with FLuc inh-1 | AID 1963320, 2024; also: nearly all actives have a fitted effect of over 70% in size
# Numbers stand for hits; 0 = inactive; ? = inconclusive; - = no result shown. Unless noted, calls follow the shape of the dose curve; as a rule, active = well fitted curve in the direction sought with a large enough effect; inconclusive = small, poorly fitted or top-dose-only effect, or another doubt; inactive = no such curve, though single readings can be large; an effect the other way counts as inactive or inconclusive.
SMILES,GPT2 inhibitor,HEK cytotox,NPR1 antag,NIH3T3 tox,FLuc inh-1,FLuc SDR -ATP,FLuc SDR ATP,FLuc inh-2
Cc1ccc(-n2ncc3c(N4CCCCCC4)ncnc32)cc1,-,-,-,-,-,1.76µM,0.881µM,0.197µM
O=C(c1nccc2ccccc12)N1CCC2(CC1)NCCc1c2[nH]c2ccccc12,0,0,0,0,0,-,-,-
CCCCCC(=O)N1CCC(=O)N(CC(=O)OCC)c2ccccc2C(OC)C1 (centres undefined),0,?,-,?,-,-,-,-
Cc1nc2cnccn2c1C(=O)NCC1CC1,-,0,-,0,-,-,-,-
O=C(NC1CCCCC1)N1c2ccccc2CC1c1noc(C2CCOCC2)n1 (centres undefined),0,0,0,0,0,-,-,-
Cc1ccc(-n2nc(C)c([C@@H]3C=C[C@@H](NC(=O)Nc4ccc(Cl)cc4)C3)c2C)cc1Cl,0,15.8µM,?,28.2µM,10µM,0,0,?
CCOC(=O)C1CCCN(C(=O)C2CC(c3ccccc3)CN(C(=O)c3cccc(F)c3)C2)C1 (centres undefined),0,?,0,?,0,-,-,-
Cc1cccc(NC(=O)N2CCc3c(C(=O)N4CCN(C)CC4)cccc32)c1,0,?,0,0,7.1µM,0,2.5µM,1.8µM
CCCCN1CCN(C(=O)C2(c3ccc(NC(=O)C(C)C)cc3)CCCCC2)CC1,0,0,0,0,0,-,-,-
CNc1ccc(-c2nc3ccccc3s2)cc1,-,-,-,-,-,1.8µM,1.1µM,0.078µM
CC(=O)Nc1cccc(-c2cc3c(cn2)CN(Cc2ccccc2)CCN3)c1,0,?,0,?,14µM,0,0,?
COc1cccc(-c2ncc3c(n2)OCCN(c2ccccc2)C3=O)c1,0,10µM,8.91µM,8.91µM,0.398µM,3.21µM,?,1.8µM
CCC1(O)CCC12CCN(C(=O)CCc1nc3ccccc3s1)CC2 (centres undefined),0,?,0,?,0,-,-,-
C=C1[C@@H]2CC[C@@H]3[C@@](CCC4C(C(=O)O)(C(=O)O)C[C@@H](O[C@@H]5O[C@H](CO)[C@@H](O)[C@H](O)[C@H]5OC(=O)CC(C)C)C[C@]43C)(C2)[C@H]1O (some centres undefined),0,-,-,-,-,-,-,-
O=C(CNC(=O)C1CCCN1C(=O)c1cccc(-c2cccnc2)c1)c1ccccc1 (centres undefined),-,?,-,0,-,-,-,-
Cc1ccc(NC(=O)Nc2ccc(C)n(CC(=O)NCCC(C)C)c2=O)cc1,0,28.2µM,?,35.5µM,0.562µM,?,?,1.11µM
CCS(=O)(=O)C(C)C(=O)Nc1ccc(OC)c(NC(=O)c2ccco2)c1 (centres undefined),0,0,0,0,0,-,-,-
N#Cc1c(-n2ncnc2-c2cccc(Br)c2)sc2c1CCCCC2,-,-,-,-,-,0,?,3.1µM
O=C(C[C@@H]1CCNC[C@@H]1Cc1cc(CSc2ccccc2)on1)NCCN1CCOCC1,0,0,0,0,0,-,-,-
Cc1cccc(NC(=O)Nc2ccc(F)cc2)n1,-,-,-,-,-,0,0,?
O=C(O)c1ccc(-c2noc(-c3cccc(Cl)c3)n2)cc1,-,-,-,-,-,?,?,7µM
COc1ccc(-c2cc(N3CCCC(NC(=O)c4cc(OC)c(OC)c(OC)c4)C3)n[nH]2)cc1 (centres undefined),?,?,0,?,6.3µM,0,0,5.6µM
COc1ccc(-c2noc([C@@H]3Cc4nc[nH]c4CN3C(=O)Nc3ccc(Cl)cc3)n2)cc1,0,?,0,?,12.6µM,0,0,0
COc1ccccc1Nc1ccnc(N2CCC(C(=O)NC3CCCC3)CC2)n1,0,?,-,?,-,-,-,-
